Screening data (PubChem)
C diff growth = C. difficile growth inhibitors, primary screen, HTS. AID 1259249, 2017. 0.25% of 86,000 active. Clostridium difficile clinical isolate growth, OD600, 24 h; hits give low values. growth activity, negative = inhibition, % at 16 µg/mL (by protocol);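 active means mean growth activity at or below -80% and every replicate also at or below -80%; inconclusive means mean at or below -80% but some replicate above -80%; inactive means mean growth activity above -80%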;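 further: 0% = DMSO wells and -100% = levofloxacin 16 µg/mL wells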
Tcruzi prolif = T. cruzi intracellular proliferation inhibitors, primary screen, cell-based, beta-gal Tulahuen parasites, NIH3T3 host, luminescence. T. cruzi beta-gal in NIH3T3, GalScreen luminescence, 90 h. inhibition, % at 8.34 µM. 5.9% of 77,000 active. AID 624255, 2012;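 active means mean inhibition above about 93%, with at least 55% of replicates each passing it, limit read from the data, passing the limit was not always enough; inconclusive means only one of those two conditions holds; inactive means neither condition holds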
Pf Dd2 inh = P. falciparum Dd2 growth inhibitors, primary screen, SYBR Green fluorescence, single dose replicates. 72 h; hits give low values. activity change, % at 10 µM. 2.3% of 94,000 active. AID 1159554, 2015; in the data active means activity change below about -80%; inconclusive means no clear call, values can overlap the other calls
* hit, by the source's call; ? = inconclusive; . = not tested or not shown; ! = not confirmed by another sample. A selection: hits, their analogues and other compounds. The true share with any hit is near 6.7%.

SMILES	C diff growth	Tcruzi prolif	Pf Dd2 inh
C[C@H](CO)N1C[C@H](C)[C@@H](CN(C)S(=O)(=O)c2ccc(F)cc2)OCCCC[C@H](C)Oc2ccc(NC(=O)Nc3cccc4ccccc34)cc2C1=O	-1	85	-40
O=C(C[C@H]1CC[C@@H]2[C@H](COC[C@H](O)CN2C(=O)Nc2ccc(Cl)c(Cl)c2)O1)NC1CCC1	-99*!	-43	.
C[C@@H](NC(=O)C[C@H]1C[C@@H]2c3cc(NC(=O)Nc4ccccc4F)ccc3O[C@@H]2[C@@H](CO)O1)c1ccccc1	2	.	-41
CC(C)C#Cc1cnc2c(c1)C(=O)N([C@@H](C)CO)C[C@@H](C)[C@@H](CN(C)C(=O)Nc1cccc(F)c1)O2	17	43	-35
CC(=O)N1[C@H](CO)[C@@H](c2ccccc2)[C@@H]1CN(CC1CCC1)C(=O)CN(C)C	1	27	-1
CCC(=O)N1CC[C@@H]2[C@H]1c1cc(-c3ccccc3)ccc1N[C@@H]2CO	-20	43	31
CO[C@@H]1CN(C)C(=O)c2cc(NC(=O)Nc3ccc(C(F)(F)F)cc3)ccc2OC[C@H](C)NC[C@H]1C	.	-132	-89*
C[C@H](CO)N1C[C@H](C)[C@H](CN(C)C(=O)c2ccncc2)Oc2ncc(C#CC3CCCC3)cc2C1=O	0	.	-12
COc1ccccc1CN1C[C@@H](C)[C@H](OC)CN(C)C(=O)c2cc(NC(=O)Nc3ccccc3OC)ccc2OC[C@H]1C	.	20	-89*
CNC[C@@H]1Oc2cc(C3=CCCC3)ccc2S(=O)(=O)N([C@@H](C)CO)C[C@H]1C	.	.	8
C/C=C/c1ccc([C@@H]2[C@H](CO)N(C(=O)CN(C)C)C23CN(C(=O)C2CC2)C3)cc1	5	.	4
C[C@@H]1CN([C@H](C)CO)C(=O)c2cc(NC(=O)C3CCCCC3)ccc2O[C@@H](C)CCCCO[C@H]1CN(C)C(=O)Nc1ccc(C(F)(F)F)cc1	5	86	-68
C[C@@H]1CCCCO[C@H](CN(C)C(=O)Nc2cccc3ccccc23)[C@@H](C)CN([C@@H](C)CO)C(=O)c2cc(N(C)C)ccc2O1	0	56	-83*
C[C@@H]1CCCCO[C@H](CN(C)S(=O)(=O)c2cn(C)cn2)[C@H](C)CN([C@@H](C)CO)C(=O)c2cc(NC(=O)c3ccncc3)ccc2O1	-4	38	-1
CO[C@@H]1CN(C)C(=O)c2cc(NC(=O)Nc3ccc(C(F)(F)F)cc3)ccc2OC[C@@H](C)NC[C@@H]1C	.	-11	-81*
C/C=C/c1ccc([C@H]2[C@@H](CO)N(S(C)(=O)=O)[C@H]2CNC(C)C)cc1	-6	.	-33
Cc1ccc(S(=O)(=O)Nc2cccc3c2O[C@@H](CN(C)C)[C@@H](C)CN([C@H](C)CO)C3=O)cc1	-1	14	4
C[C@@H]1CN([C@H](C)CO)C(=O)c2cc(NC(=O)NC3CCCCC3)ccc2O[C@@H](C)CCCCO[C@@H]1CN(C)S(=O)(=O)c1ccc(F)cc1	19	34	-84*
COc1ccc(NC(=O)Nc2ccc3c(c2)C(=O)N([C@@H](C)CO)C[C@@H](C)[C@@H](CN(C)S(C)(=O)=O)OCCCC[C@@H](C)O3)cc1	1	-60	-1
N#C[C@H]1[C@H](c2ccc(C3=CCCCC3)cc2)[C@@H](CO)N1C(=O)c1ccccn1	3	52	-12
COc1ccc(NC(=O)Nc2ccc3c(c2)C(=O)N([C@@H](C)CO)C[C@@H](C)[C@H](CN(C)S(=O)(=O)c2cn(C)cn2)OCCCC[C@@H](C)O3)cc1	1	-22	-3
O=C(NCC[C@H]1CC[C@H](NC(=O)C2CC2)[C@H](CO)O1)Nc1ccc(C(F)(F)F)cc1	-7	-29	8
C[C@H]1CCCCO[C@H](CN(C)C(=O)Nc2ccc3c(c2)OCO3)[C@@H](C)CN([C@@H](C)CO)C(=O)c2cc(NC(=O)C3CCCCC3)ccc2O1	-4	56	-89*
C[C@@H]1CN([C@@H](C)CO)C(=O)c2cc(NC(=O)c3ccncc3)ccc2O[C@@H](C)CCCCO[C@H]1CN(C)Cc1ccc(C(F)(F)F)cc1	9	88	-81*
COc1ccc(-c2ccccc2[C@@H]2[C@@H](C#N)N(C(=O)NC3CCCCC3)[C@H]2CO)cc1	16	.	-6
COc1ccc(S(=O)(=O)Nc2ccc3c(c2)C(=O)N([C@@H](C)CO)C[C@H](C)[C@@H](CN(C)C(=O)Nc2ccc(C(F)(F)F)cc2)OCCCC[C@@H](C)O3)cc1	-6	88	-84*
C[C@@H]1CCCCO[C@@H](CN(C)CC2CC2)[C@@H](C)CN([C@H](C)CO)C(=O)c2cc(NC(=O)CCCCCC(=O)Nc3ccccc3N)ccc2O1	-2	.	-78
Cn1cnc(S(=O)(=O)N2CCCCN3[C@H](CO)[C@@H](c4ccc(-c5ccccc5F)cc4)[C@@H]3C2)c1	-13	49	42
Cc1ccccc1-c1ccc(C2[C@H]3CNC[C@@H]2N3Cc2ccc3c(c2)OCO3)cc1 (some centres undefined)	0	.	4
